Screens deposited in PubChem by several laboratories.
hcDAF-12 act – H. contortus DAF-12 nuclear receptor activators, primary screen, cell-based, luminescence, HEK293, lit1-tk-luc reporter; activation, % at 6.8 µM; AID 652067, 2013; hit rate 1.4% among 370,000; HEK293 hcDAF-12 lit1-tk-luc reporter; 0% DMSO, 100% Δ7-dafachronic acid;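 active means activation above the mean of all tested compounds plus 3 SD, cut at about 5.5% in these data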
ssDAF12 agonist – S. stercoralis DAF-12 nuclear receptor activators, primary screen, cell-based, luminescence, HEK293, GRIP1 co-expression, lit1-tk-luc | Nuclear hormone receptor DAF-12 (Strongyloides stercoralis) | HEK293 ssDAF-12/GRIP1 lit1-tk-luc reporter; % of 3 µM dafachronic acid response | activation, % at 6.8 µM | hit rate 1% among 370,000;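 active means activation above the mean over all tested compounds plus 3 SD, cut at about 0.9% in these data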
PolyA inh – polyadenylation inhibitors in yeast reporter cells, primary screen, luminescence, S. cerevisiae; activity score, % at 12 µM; hit rate 0.02% among 300,000; AID 1875, 2009; S. cerevisiae SKY197-pL101 polyadenylation reporter, beta-gal luminescence; efflux-impaired pdr1/pdr3 knockout yeast; score 100 = 6 SD above DMSO;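 active means lowest replicate activity score at least 50, where 100 means six control SD above control mean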;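 further: yeast exposed to compound for 9 h at 30 °C; higher score means more reporter readthrough which indicates perturbed polyadenylation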
DAX1 inh-1 – DAX1 (NR0B1) inhibitors on StAR promoter, primary screen, cell-based, luminescence, SF-1 (NR5A1), full-length DAX-1 | HEK293T StAR-luciferase reporter, SF-1/DAX-1 repression relief | inhibition, % at 6.8 µM | hit rate 1.1% among 370,000 | AID 652010, 2013;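 active means inhibition above the mean over all tested compounds plus 3 SD, cut at about 3.6% in these data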;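 further: higher inhibition means more luminescence from relief of DAX-1 repression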
DAX1 inh-2 – DAX1 (NR0B1) inhibitors, primary screen, cell-based, HEK293, Gal4-DAX1, luciferase luminescence; Nuclear receptor subfamily 0 group B member 1 (Homo sapiens), P51843; HEK293 Gal4-DAX1 luciferase reporter; inhibition, % at 6.75 µM; hit rate 0.99% among 340,000; AID 504766, 2011;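 active means inhibition above the mean over all tested compounds plus 3 SD, cut at about 4.2% in these data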;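 further: inhibition shows as a rise in luminescence from relieved DAX1 repression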
Target sequence (P51843 207-470 limits assumed): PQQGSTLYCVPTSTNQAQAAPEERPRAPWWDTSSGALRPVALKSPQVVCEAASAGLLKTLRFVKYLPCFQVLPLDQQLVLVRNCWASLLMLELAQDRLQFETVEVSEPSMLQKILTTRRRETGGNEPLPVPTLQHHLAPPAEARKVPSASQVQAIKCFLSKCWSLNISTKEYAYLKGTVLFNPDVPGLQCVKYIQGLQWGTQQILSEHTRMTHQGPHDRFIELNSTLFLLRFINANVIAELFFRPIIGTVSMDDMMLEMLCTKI
hgDAF12 agonist – H. glycines DAF-12 receptor agonists, primary screen, cell-based, luminescence, HEK293, GAL4 fusion, UAS-luciferase; AID 687014, 2013; activation, % at 6.8 µM; hit rate 1.8% among 370,000; Nuclear hormone receptor DAF-12 (Heterodera glycines), GAL4 fusion; HEK293 GAL4-hgDAF12 UAS-luciferase reporter, agonist luminescence; normalized to butyrate control;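 active means activation above a cutoff set at the mean of all screened compounds plus 3 SD, cut at about 10% in these data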
Each line names hits and unclear results; the compound was inactive in the other large screens. A selection: hits, their analogues and other compounds. The true share with any hit is near 4.1%.

O=C(Nc1ccc2c(c1)OCO2)c1cncc(Br)c1	hgDAF12 agonist 11.3
O=C(NCCc1ccccc1)C(=O)NCCC1CCCCN1S(=O)(=O)c1cccs1 (stereo not drawn)	none
COc1cccc(-c2nnn(CC(C)=O)n2)c1	hgDAF12 agonist 11
CCN(c1cccc(C)c1)C(C(=O)Nc1ccc(OC)cc1)c1cc2c(cc1[N+](=O)[O-])OCO2 (stereo not drawn)	none
O=C(CC(=O)c1ccccc1)Nc1ccc2c(c1)OCCO2	hgDAF12 agonist 11.9
Cn1nccc1C(=O)Nc1sc2c(c1C#N)CCCC2	DAX1 inh-1 4.3
COc1ccc(C(=O)COC(=O)c2cccs2)cc1	DAX1 inh-1 3.7, hgDAF12 agonist 11 (no result: PolyA inh)
Cc1ccc(S(=O)(=O)NC(=O)c2cc(C)n(CC(c3ccccc3)N(C)C)c2C)cc1 (stereo not drawn)	DAX1 inh-2 5.5
Clc1nccnc1N/N=C/c1ccc(Br)cc1	DAX1 inh-2 5.1, hgDAF12 agonist 13
O=[N+]([O-])c1ccc(COc2ccc(CN3CCCCC3)cc2)cc1	none (no result: PolyA inh)
COC(=O)c1ccccc1NC(=O)NCc1ccncc1	ssDAF12 agonist 6.6
COC(=O)c1ccc2nc(-c3cccc(Br)c3)c(Cc3ccsc3)n2c1	DAX1 inh-1 3.8 (no result: PolyA inh, DAX1 inh-2)
Cc1ccc(NC(=O)C2CCCN(c3ncccn3)C2)cc1F (stereo not drawn)	hgDAF12 agonist 12
Cc1ccc(OCCCCCCN2CCNCC2)c(Br)c1	hcDAF-12 act 5.9, DAX1 inh-2 4.7
COC(=O)c1ccc2c(C(C)c3ccccc3O)c[nH]c2c1 (stereo not drawn)	none (no result: PolyA inh, DAX1 inh-2)
c1ccc(-c2nc3ccccc3[nH]2)cc1	DAX1 inh-1 4.4, hgDAF12 agonist 11.9
O=c1c(-c2nc3ccccc3s2)cccn1Cc1ccc(Cl)cc1	none
O=C(Nc1nc2ccccc2[nH]1)c1ccc(Cl)cc1	hcDAF-12 act 5.8
C=CCN(C)CC#Cc1ccc(OC)cc1	none (no result: PolyA inh, DAX1 inh-2)
O=C(NC1CCCCC1)C1c2ccccc2OCC(=O)N1Cc1ccco1 (stereo not drawn)	DAX1 inh-1 4.4 (no result: PolyA inh, DAX1 inh-2)
O=S1(=O)CCN2N=C(C3CC3)SC2=N1	DAX1 inh-2 6.2
CN1CCN(c2ccc(C(F)(F)F)cc2NC(=O)Nc2ccccc2)CC1	none
CNS(=O)(=O)c1ccc(NC(=S)Nc2ccc3c(c2)OCO3)cc1	hgDAF12 agonist 11
Nc1nc(Cl)nc2ncn(Cc3ccccc3)c12	hgDAF12 agonist 11.2
CCOC(=O)[C@H]1[C@H]2COc3ccc(Br)cc3[C@H]2N2C(=O)CN(CCc3c[nH]c4ccccc34)C(=O)[C@@]12C	ssDAF12 agonist 0.9 (no result: PolyA inh)
C=CCNC(=O)c1cccc(NS(=O)(=O)c2ccc(Cl)cc2)c1	none
O=C1NC(=O)C2(CCCc3ccc(N(CCO)CCO)cc32)N1 (stereo not drawn)	none (no result: PolyA inh, DAX1 inh-2)
CC(C)CC(=O)c1c(O)cc(O)c2c1OC1=C(C(=O)C(C)(C)C(=O)C1(C)C)C2CC(C)C (stereo not drawn)	none (no result: PolyA inh, DAX1 inh-2)
COc1ccc2cc3c(N)c(C(=O)N4CCCC4)sc3nc2c1	none (no result: DAX1 inh-2)
Cc1cccc(NC(=O)Cn2nnc3ccccc32)c1	DAX1 inh-2 4.7
O=C(Nc1ccc([N+](=O)[O-])cc1)N1CCCCCC1	DAX1 inh-1 4.1
CCCC12CN3CCN(CC(C3)/C1=N\NC(=O)Nc1ccccc1)C2	none
COc1ccc(-c2nc3c(C)cc(Br)cn3c2Cc2ccccc2C(F)(F)F)cc1OC	none (no result: PolyA inh, DAX1 inh-2)
CSC(=NC#N)N1CCN(C(c2ccccc2)c2ccccc2)CC1	none
CCCCN(C=O)c1c(CC)nc2c(OCc3ccc(Cl)cc3Cl)cccn12	none (no result: PolyA inh, DAX1 inh-2)
CCOC(=O)[C@@]12CCCC=C1N(CCc1ccc(Cl)cc1)C(=O)[C@H]2CC(=O)NCC12CC3CC(CC(C3)C1)C2	none (no result: PolyA inh, DAX1 inh-2)
C/C(=N\NC(=O)c1ccncc1)c1cccs1	none
CC(C)CNc1cccc2c1S(=O)(=O)N(Cc1cccc(F)c1)[C@@H](C)[C@H](c1ccccc1)O2	none (no result: PolyA inh, DAX1 inh-2)
CC(C)CCNC(=O)CN(C(=O)Cn1nnc(-c2ccccc2F)n1)c1cccc2c1CCCC2	none
COc1cc(NC(=O)c2cc(C)no2)c(OC)cc1Cl	none
COc1cc(/C=C2/CC/C(=C/c3ccc(O)c(OC)c3)C2=O)ccc1O	PolyA inh 61
Cc1c(-c2nc(-c3ccc(C(C)(C)C)cc3)no2)n(C)oc1=O	hcDAF-12 act 5.7, ssDAF12 agonist 2.1, hgDAF12 agonist 12
COCC(=O)Nc1ccc(OC)c(Cl)c1	none
Cc1ccnc(NC(=O)c2ccc3c(c2)C(=O)N(CC(C)C)C3=O)c1	DAX1 inh-1 3.7
CCOc1cc(C(=O)Nc2cccnc2)cc(OCC)c1OCC	ssDAF12 agonist 1.2
O=C(O)c1nccnc1C(=O)NCCc1c[nH]c2ccccc12	hcDAF-12 act 5.6
O=[N+]([O-])c1ccc(CSc2nnc(-c3cccc(Cl)c3)n2Cc2ccco2)cc1	none (no result: PolyA inh, DAX1 inh-2)
Clc1ccc(-c2nc(-c3ccccn3)no2)cc1Cl	DAX1 inh-1 3.6, hgDAF12 agonist 12
Cc1ccccc1/C=C1\CCCc2ccccc2C1=O	DAX1 inh-2 6.0
N#C/C(Cn1c[n+](NC(=O)Nc2ccccc2)cn1)=N/O	DAX1 inh-2 4.7
N#C/C(=C\c1ccccc1O)C(=O)Nc1ccccn1	hcDAF-12 act 5.8
COc1ccc2c(CN3CCN(Cc4ccccc4)CC3)cc(=O)oc2c1	none (no result: PolyA inh)
COc1ccc(C(=O)Nc2nc3ccc(OC)cc3s2)cc1	none
CCC(C)N(C(=O)Cn1nc(Cc2ccncc2)c2ccccc2c1=O)C(C)CC (stereo not drawn)	none (no result: PolyA inh, DAX1 inh-2)
O=C(CN1C(=O)NC2(CCCCC2)C1=O)NCc1ccc2c(c1)OCO2	DAX1 inh-2 7.2
CC(C)N1CCCCC(NC(=O)c2ccccc2)C1=O (stereo not drawn)	none (no result: PolyA inh, DAX1 inh-2)
COc1cc2c(c(OC3OC(CO)C(O)C(O)C3O)c1)C(=O)CC(c1ccc(O)cc1)O2 (stereo not drawn)	none (no result: PolyA inh, DAX1 inh-2)
O=C(NCc1ccccc1)c1cccc(COc2ccccc2Cl)c1	none
CCCC(=O)N1CCC(NS(=O)(=O)c2ccc3c(c2)CCN3C(C)=O)CC1	none (no result: PolyA inh, DAX1 inh-2)
CCC(=O)Nc1ccc(/C(C)=N/NC(=O)c2c(Br)c(C)nn2C)cc1	none
Cc1ccc(-c2onc3ccc(C4(C)OCCO4)cc23)cc1	none
Cc1ccc(-c2nn[nH]n2)cc1	ssDAF12 agonist 1.1
